Test results: the supplement of paper PMC10127200
Where a name gives a salt, the structure may show the parent alone.

tested on: 786-O; experiment: Euclidean distance of Cell Painting phenotypic profile (signed KS, 77 features) to DMSO centroid (dimensionless distance); 5 or 10 uM (library dependent); higher = stronger phenotypic change vs DMSO (phenoactivity); settings: 48 h
Procedure, shortened: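 Stained cells were imaged confocally at 20X with 9 fields per well, after 48 h of exposure to library compounds at 10 or 5 uM (set by library; 0.1% DMSO final). The cells were five cancer lines and a healthy fibroblast line. From the images, Harmony extracted 77 features, each expressed as a signed Kolmogorov-Smirnov statistic relative to same-plate vehicle wells. Phenoactivity is measured as Euclidean distance to the median vehicle profile, using plate-position-corrected, correlation-weighted profiles averaged across replicates at the top dose.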

First: CCCCC(C)(O)C/C=C/[C@H]1[C@H](O)CC(=O)[C@@H]1CCCCCCC(=O)OC (mixture of isomers) [Misoprostol]
Second: CCOC(=O)[C@H](CCc1ccccc1)N[C@@H](C)C(=O)N1Cc2ccccc2C[C@H]1C(=O)O [Quinapril HCl]
The Euclidean distance of the first is lower: 1.2 for the first, 1.41 for the second.

Compared with `NCC(=O)CCC(=O)O` [5-Aminolevulinic acid HCl], `COc1ccc(OC)c(C(O)CNC(=O)CN)c1` (stereo unspecified) [Midodrine] is lower in Euclidean distance: 1.2 for the first, 0.905 for the second.

Compared with `Cc1cccc(-c2[nH]ncc2-c2ccc3ncccc3n2)n1`, `COc1nc(C)cnc1NS(=O)(=O)c1cccnc1-c1ccc(-c2nnco2)cc1` [Zibotentan (ZD4054)] is higher in Euclidean distance: 0.773 for the first, 1.49 for the second.

Going from `CS(=O)(=O)CCNCc1ccc(-c2ccc3ncnc(Nc4ccc(OCc5cccc(F)c5)c(Cl)c4)c3c2)o1` [Lapatinib ditosylate monohydrate] to `CCCc1nc2c(C)cc(-c3nc4ccccc4n3C)cc2n1Cc1ccc(-c2ccccc2C(=O)O)cc1` [Telmisartan], the Euclidean distance falls from 4.93 to 1.83.

Compared with `CS(=O)(=O)CCNCc1ccc(-c2ccc3ncnc(Nc4ccc(OCc5cccc(F)c5)c(Cl)c4)c3c2)o1` [Lapatinib], `C=CC(=O)Nc1cccc(Oc2nc(Nc3ccc(N4CCN(C)CC4)cc3)nc3ccsc23)c1` is higher in Euclidean distance: 4.13 for the first, 4.18 for the second.

Compared with `Clc1ccc(COC(Cn2ccnc2)c2ccc(Cl)cc2Cl)cc1` (stereo unspecified) [Econazole], `Clc1ccc2c(c1)C(N1CCNCC1)=Nc1ccccc1O2` [Amoxapine] is higher in Euclidean distance: 1.06 for the first, 1.43 for the second.

Compared with `COc1ccc(-c2cc(=O)c3c(O)cc(O[C@@H]4O[C@H](CO[C@@H]5O[C@@H](C)[C@H](O)[C@@H](O)[C@H]5O)[C@@H](O)[C@H](O)[C@H]4O)cc3o2)cc1O` [Diosmin], `CC(C)N(C[C@H]1O[C@@H](n2cnc3c(N)ncnc32)[C@H](O)[C@@H]1O)[C@H]1C[C@@H](CCc2nc3cc(C(C)(C)C)ccc3[nH]2)C1` is higher in Euclidean distance: 0.665 for the first, 0.867 for the second.

First: COc1cnc(-n2cnc(C)n2)c2[nH]cc(C(=O)C(=O)N3CCN(C(=O)c4ccccc4)CC3)c12
Second: CN(C)C1CCN(C(=O)c2ccc(NC(=O)Nc3ccc(-c4nc(N5CCOCC5)nc(N5CCOCC5)n4)cc3)cc2)CC1
The Euclidean distance of the first is lower: 1.35 for the first, 3.29 for the second.

Going from `O=C(NNc1ccccc1)c1ccncc1` to `CC(CN1c2ccccc2Sc2ccccc21)N(C)C` (stereo unspecified) [Promethazine HCl], the Euclidean distance falls from 2.02 to 0.72.

Compared with `CC/C(=C(\c1ccc(O)cc1)c1ccc(OCCN(C)C)cc1)c1ccccc1` [4-Hydroxytamoxifen], `CCN(CC)CCOCCOC(=O)C1(c2ccccc2)CCCC1` [Pentoxyverine Citrate] is lower in Euclidean distance: 3.21 for the first, 0.795 for the second.

Compared with `CC(=O)OCC1=C(C(=O)O)N2C(=O)[C@@H](NC(=O)CSC(=NC(C)C)NC(C)C)[C@H]2SC1` [Cefathiamidine], `CC(=O)/N=c1/sc(S(N)(=O)=O)nn1C` [Methazolamide] is lower in Euclidean distance: 1.48 for the first, 1.32 for the second.

Going from `CNCCc1ccccn1` [Betahistine mesylate] to `CCCc1nn(C)c2c(=O)[nH]c(-c3cc(S(=O)(=O)N4CCN(C)CC4)ccc3OCC)nc12` [Sildenafil], the Euclidean distance rises from 0.848 to 1.51.

First: Cc1ccccc1-c1cc(N2CCN(C)CC2)ncc1N(C)C(=O)C(C)(C)c1cc(C(F)(F)F)cc(C(F)(F)F)c1 [Netupitant]
Second: Nc1nc(NC2CC2)c2ncn([C@H]3C=C[C@@H](CO)C3)c2n1 [Abacavir sulfate]
The Euclidean distance of the first is higher: 1.35 for the first, 1.09 for the second.
